Molecules are shown by their SMILES. The campaign covered roughly 360,000 compounds. About 11,000 (3.1%) were called active. Rule as the data show it: active = activity change below about -30%; inactive = the rest. This excerpt belongs to a sample that is enriched for actives.
% is scaled to controls: 0 for no effect and ±100 for the full control effect.

For the test, the target named is D(1A) dopamine receptor (Homo sapiens) (UniProt P21728). The experiment in a line: Antagonist of Human D 1 Dopamine Receptor: qHTS. The settings on record: HEK293 TREx D1 cells, calcium flux, dopamine EC80; at 10 µM; hits give low values. The source says: Dopamine receptors (DARs) are involved in the etiology and/or therapy of a number of neuropsychiatric and endocrine disorders. For instance, all receptor-based antiparkinsonian drugs work via stimulating the […] DAR subtype whereas all FDA-approved antipsychotic agents are antagonists of this receptor. […] There are three different types of allosteric modulators that we are seeking, two of which will stimulate or augment receptor signaling, allosteric agonists and potentiators, while the third, allosteric antagonists, will attenuate receptor signaling. The present primary screening assay measures compound antagonism after an EC80 addition of dopamine by tracking calcium flux in a […], inducible Hek293 Trex D1 cell line. NIH Chemical Genomics Center [NCGC] NIH Molecular Libraries Probe Centers Network [MLPCN] MLPCN Grant: NS064831-01 Assay Submitter (PI): David Sibley
D(1A) dopamine receptor (Homo sapiens), sequence (P21728 whole entry, looked up): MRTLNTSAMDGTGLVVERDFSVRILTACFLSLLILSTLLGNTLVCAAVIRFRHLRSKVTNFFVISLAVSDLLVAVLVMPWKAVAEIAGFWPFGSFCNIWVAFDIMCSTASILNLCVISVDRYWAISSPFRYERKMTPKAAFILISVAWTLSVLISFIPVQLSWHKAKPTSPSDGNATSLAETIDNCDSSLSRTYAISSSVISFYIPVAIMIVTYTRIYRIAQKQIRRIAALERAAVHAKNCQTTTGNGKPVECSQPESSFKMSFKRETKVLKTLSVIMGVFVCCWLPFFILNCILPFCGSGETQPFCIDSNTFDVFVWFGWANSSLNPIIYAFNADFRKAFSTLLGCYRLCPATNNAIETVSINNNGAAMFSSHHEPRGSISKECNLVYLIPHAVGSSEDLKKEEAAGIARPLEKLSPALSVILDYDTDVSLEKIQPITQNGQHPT
Freshly passaged cells are plated in 1536 well black, clear bottom plates at a density of 4000 cells/well in 3 ul of complete media containing 1x tetracycline inducer. After an overnight incubation at 30 C in 5% CO2, cells are loaded with 2 ul of the no wash Calcium Assay Kit (ABD Bioquest) and incubated at room temperature for 30 to 90 minutes. Agonist read: A 10 cycle (1 second/cycle) baseline measurement is taken and then the FDSS online 1536 pintool delivers 23 nl of compound library (as well as dopamine controls) to the plate. The plate is measured for kinetically at 1 cycle/sec for 180 seconds. Following the 180 second read, 1 ul of an EC80 (negative modulation assay) is delivered by an onboard pipette head. Measurements are taken kinetically for an additional 180 seconds.
In general terms: In qHTS, concentration-response curves come from the screen itself.
As for `CCc1ccc(OCC(=O)N2CCN(CC(=O)Nc3ccccc3Cl)CC2)cc1`, the activity change, negative = inhibition was -5.54% (inactive).

On to `CN1CCN(C(=S)SCC(=O)Nc2ccc(Cl)cc2C(=O)c2ccccc2)CC1`, for which the activity change, negative = inhibition is -39.4% (active).

In the case of `CCN1CCN(c2ccc([N+](=O)[O-])cc2C#N)CC1`, the activity change, negative = inhibition was 1.99% (inactive).

As to `C=CCn1c(O)c(/C=N/N2CCOCC2)c(=O)[nH]c1=S`, the activity change, negative = inhibition was 6.62% (inactive).

As for `Cc1cc(C(=O)OCC(=O)Nc2c(F)cccc2F)c(C)n1C1CC1`, the activity change, negative = inhibition was 2.31% (inactive).

In the case of `OC(Cn1c2ccccc2c2ccccc21)C[n+]1ccccc1` (stereo not given), the activity change, negative = inhibition was 13.9% (inactive).

Turning to `CC(C)c1ccc(OCC(=O)N2CCN(C)CC2)c(Br)c1`, the activity change, negative = inhibition is -34.7% (active).

For the molecule `CC(C)(C)[C@]1(O)C[C@@H]2OC(=O)C[C@@]23C(=O)O[C@@H]2OC(=O)[C@H](O)[C@]213`, the activity change, negative = inhibition is 0.221% (inactive).

Turning to `COC(=O)C1=C(c2cccc(OCc3ccccc3)c2)C[C@@H]2CC[C@H]1N2C(=O)NNCc1ccccc1`, the activity change, negative = inhibition was -14.3% (inactive).

For `C/C(CCc1c[nH]c2ccccc12)=N\O`, the activity change, negative = inhibition was 1.61% (inactive).

In the case of `CCOCCc1c(O)[nH]c(=S)[nH]c1=O`, the activity change, negative = inhibition is -33.1% (active).

`Cn1c(O)c(C=Nc2ccc3c(c2)CCC3)c(=O)n(C)c1=O`: the activity change, negative = inhibition is -5.53% (inactive).

As for `O=C(CN1CCCCC1)Nc1ccc(Br)cc1C(=O)c1ccccc1Cl`, the activity change, negative = inhibition is -26.5% (inactive).

In the case of `Cc1ccccc1NC(=O)COC(=O)c1cc(C)n(C2CC2)c1C`, the activity change, negative = inhibition was 2.42% (inactive).

As to `C[C@]12CC[C@H](O)C[C@H]1CC[C@@H]1C2CC[C@]2(C)[C@@H](C3=CC(=O)OC3)[C@@H](O)C[C@]12O` (stereo not given in full), the activity change, negative = inhibition is -17.2% (inactive).

Consider `O=c1[nH]c(=S)n(C2CC2)c(O)c1/C=N/N1CCOCC1`, for which the activity change, negative = inhibition was -3.33% (inactive).

For `COc1c(O)ccc2c1-c1c3c(cc4c1C(C2)N(C)CC4)OCO3` (stereo not given), the activity change, negative = inhibition was -68% (active).

Consider `CC(C)c1c(CN(C)C(C)Cc2ccccc2)n(C)n(-c2ccccc2)c1=O` (stereo not given), for which the activity change, negative = inhibition is -2.93% (inactive).

With `CC(C)n1c(=O)c(C=Nc2ccc(Br)cc2)c(O)n(Cc2ccco2)c1=O`, the activity change, negative = inhibition is 14% (inactive).

As for `COC(=O)C1=C(c2ccc(F)cc2OCc2ccccc2)C[C@@H]2CC[C@H]1N2C(=O)NCc1ccc(Cl)cc1`, the activity change, negative = inhibition was 12.1% (inactive).

Take `CSc1nc2ccc(C)cc2c(=O)n1-c1cccnc1`: the activity change, negative = inhibition was 7.08% (inactive).

For `CC(C)c1ccc(OCC(=O)N2CCCN(C)CC2)cc1`, the activity change, negative = inhibition was -12.3% (inactive).

In the case of `COc1ccccc1N=C1SCCCN1C`, the activity change, negative = inhibition was -10.1% (inactive).

On to `CC(=NC1CCN(Cc2ccccc2)CC1)c1c(O)n(C)c(=O)n(C)c1=O`, for which the activity change, negative = inhibition is -0.272% (inactive).

As to `CC(C)c1ccc(-n2c(O)c(/C=N/N3CCOCC3)c(=O)[nH]c2=S)cc1`, the activity change, negative = inhibition was 21.3% (inactive).

Consider `Cc1cccc(-n2c(O)c(/C=N/N3CCOCC3)c(=O)[nH]c2=S)c1`, for which the activity change, negative = inhibition is -42.1% (active).

On to `COC(=O)C1=C(c2ccc(C(C)=O)cc2)C[C@@H]2CC[C@H]1N2C(=O)NCCNC(C)=O`, for which the activity change, negative = inhibition is 24% (inactive).

On to `CC(Cc1ccccc1)NCCC(c1ccccc1)c1ccccc1` (stereo not given), for which the activity change, negative = inhibition is 15.9% (inactive).

In the case of `COc1ccc(CNCCc2c[nH]c3ccccc23)cc1OC`, the activity change, negative = inhibition is -8.11% (inactive).

For `O=C(CCNS(=O)(=O)c1ccccc1)Nc1ccc(Cl)cc1C(=O)c1ccccc1`, the activity change, negative = inhibition was -6.99% (inactive).

As to `O=C(CCCn1c(=O)[nH]c2cc(Cl)ccc2c1=O)N1CCC2(CC1)OCCO2`, the activity change, negative = inhibition was -7.09% (inactive).

As to `Cc1cc(OCc2cc(C(=O)O)oc2C)c2c3c(c(=O)oc2c1)CCCC3`, the activity change, negative = inhibition was 63% (inactive).

As for `Cc1ccc(Cn2c(C)c3cnn(CC(=O)N4CCC5(CC4)OCCO5)c(=O)c3c2C)cc1`, the activity change, negative = inhibition was -49.4% (active).

For `COC(=O)C1=C(c2ccc3ccccc3c2)C[C@@H]2CC[C@H]1N2C(=O)NCCO`, the activity change, negative = inhibition is -40.5% (active).

For `COc1ccc(C2NCc3ccc4c(c3-n3cccc32)OCO4)cc1OC` (stereo not given), the activity change, negative = inhibition was -8.31% (inactive).

Regarding `Cn1c(O)c(C(=Nc2ccc(F)cc2)c2ccccc2)c(=O)n(C)c1=O`, the activity change, negative = inhibition is -33.5% (active).

In the case of `O=C(CCN1CCCCC1)NCC(=O)Nc1ccc(Br)cc1C(=O)c1ccccc1`, the activity change, negative = inhibition is -20.3% (inactive).

On to `CN1CCN(C(=O)COc2ccc(C(C)(C)C)cc2Br)CC1`, for which the activity change, negative = inhibition is -15.7% (inactive).

For the molecule `NCC(O)c1ccc(O)cc1` (stereo not given), the activity change, negative = inhibition is -66.9% (active).

For the molecule `Cn1cc(C(=O)OCC(=O)N2CCCC2)c2ccccc21`, the activity change, negative = inhibition was -0.659% (inactive).

Turning to `CN1CCc2cc3c(cc2[C@H]1[C@@H]1OC(=O)c2c1ccc1c2OCO1)OCO3`, the activity change, negative = inhibition is -19.5% (inactive).

With `Cc1nn(-c2ccccc2)c(C)c1NC(=O)COC(=O)Cc1ccccc1`, the activity change, negative = inhibition is -0.424% (inactive).

For the molecule `O=C(NC(=S)N1C[C@H]2C[C@H](C1)c1cccc(=O)n1C2)c1ccc(F)cc1`, the activity change, negative = inhibition was -0.512% (inactive).

On to `CN(C)CC1CCCCC1=O` (stereo not given), for which the activity change, negative = inhibition is 9.1% (inactive).

Take `CC(C)CN1CCN(Cc2ccccc2C(F)(F)F)CC1CCO` (stereo not given): the activity change, negative = inhibition is 0.591% (inactive).

Turning to `CNC(=O)N(C)c1nnc(C(C)(C)C)s1`, the activity change, negative = inhibition was 9.77% (inactive).

Take `NCCc1ccc(S(=O)(=O)F)cc1`: the activity change, negative = inhibition was -35.8% (active).

For the molecule `CC1=CC(=Cc2sc3ccccc3[n+]2C)C=C(C)O1`, the activity change, negative = inhibition is -35.2% (active).

Turning to `CNC(=O)O/N=C(\N)Cc1csc2ccccc12`, the activity change, negative = inhibition was -21.2% (inactive).

As for `O=C(COC(=O)c1ccccc1)Nc1ccc(Cl)cc1C(=O)c1ccccc1`, the activity change, negative = inhibition was -31.5% (active).

As for `Cn1cc(/C=C/c2nc3ccccc3c(=O)n2-c2ccccc2)c2ccccc21`, the activity change, negative = inhibition is 11% (inactive).

Take `COC(=O)C1=C(c2ccc(F)cc2OCc2ccccc2)C[C@@H]2CC[C@H]1N2C(=O)NCc1ccc(C(C)(C)C)cc1`: the activity change, negative = inhibition was -11.5% (inactive).

For `COC(=O)C1=C(c2cccc(OCc3ccccc3)c2)C[C@@H]2CC[C@H]1N2C(=O)NCc1ccc(Br)cc1`, the activity change, negative = inhibition was -2.72% (inactive).

On to `CN(c1ccccc1)c1ccc([N+](=O)[O-])c2nonc12`, for which the activity change, negative = inhibition was 0.138% (inactive).

Consider `c1cncc(CNCCc2c[nH]c3ccccc23)c1`, for which the activity change, negative = inhibition was -33.9% (active).

Turning to `COc1ccc(-c2nc(CS(=O)CC(=O)N3CCC4(CC3)OCCO4)c(C)o2)cc1` (stereo not given), the activity change, negative = inhibition is -3.25% (inactive).

For `CC(C)Oc1cccc(C(=O)C2CCCN(C3CCOCC3)C2)c1` (stereo not given), the activity change, negative = inhibition was -26.6% (inactive).

Consider `CCN1C(=O)C(=Cc2c(C)n(CC(=O)NCC3CCCO3)c3ccccc23)C(=O)N(CC)C1=S` (stereo not given), for which the activity change, negative = inhibition was -0.95% (inactive).

On to `CCOP(=O)(OCC)C(NC(=O)NC)C(N)=O` (stereo not given), for which the activity change, negative = inhibition was 4.22% (inactive).

For the molecule `Cc1ccc(NC(=O)N(Cc2ccc3c(c2)OCO3)C2CCN(Cc3ccccc3)CC2)cc1F`, the activity change, negative = inhibition was 2.05% (inactive).

`Cc1ccc(-n2c(/C=C/c3cccc(C(F)(F)F)c3)nc3ccccc3c2=O)cc1`: the activity change, negative = inhibition was 11.5% (inactive).

As to `Cc1ccc(-c2cc(C(=O)N3CCC4(CC3)OCCO4)no2)cc1`, the activity change, negative = inhibition is -7.04% (inactive).

Regarding `COc1ccccc1N=Nc1c(O)[nH]c(=S)[nH]c1=O`, the activity change, negative = inhibition was -9.34% (inactive).

Regarding `CCc1nc2ccccc2c(=O)n1-c1cccc(OC)c1`, the activity change, negative = inhibition is 2.19% (inactive).

In the case of `COC(=O)C1=C(c2ccc(Cl)c(C(F)(F)F)c2)C[C@@H]2CC[C@H]1N2C(=O)NC(C)C`, the activity change, negative = inhibition was -3.99% (inactive).

Take `O=C(Nc1ccc(Cl)cc1C(=O)c1ccccc1)c1cc(Cl)cc(Cl)c1`: the activity change, negative = inhibition was 23.8% (inactive).

For `COC(=O)C1=C(c2ccccc2OCc2ccccc2)C[C@@H]2CC[C@H]1N2C(=O)NCc1ccc(OC)cc1`, the activity change, negative = inhibition is -30.4% (active).

As to `COC(=O)C1=C(c2ccc(-c3ccccc3)c(F)c2)C[C@@H]2CC[C@H]1N2C(=O)NCc1ccc(F)cc1`, the activity change, negative = inhibition was -0.711% (inactive).

Consider `COC(=O)C1=C(c2ccc(F)cc2F)C[C@@H]2CC[C@H]1N2C(=O)NC1CC1`, for which the activity change, negative = inhibition is 25.8% (inactive).

`Cc1ccc(C(C)C)c(OCC(=O)N2CCN(CC(=O)N3CCOCC3)CC2)c1`: the activity change, negative = inhibition is 1.15% (inactive).

(Values after PubChem BioAssay AID504652 (National Center for Advancing Translational Sciences (NCATS), 2011).)
